# From PubChem BioAssay AID504339 (National Center for Advancing Translational Sciences (NCATS), 2011)
# Out of some 390,000 compounds screened, about 17,000 (4.4%) were called active. Roughly 8% stayed inconclusive and do not appear here. Shown is part of a subset that was picked to be rich in actives. Where a call stands in place of a potency, no number is given. Values without a mark were called inactive. Calls follow the shape of the dose curve; as a rule, active = well fitted inhibition curve with a large enough effect; inconclusive = small, poorly fitted or top-dose-only effect; inactive = no such curve, though single readings can be large or run the other way.
# Target: Lysine-specific demethylase 4A (Homo sapiens) (UniProt O75164)
# Sequence (O75164 whole entry, looked up, the tested form may be a part): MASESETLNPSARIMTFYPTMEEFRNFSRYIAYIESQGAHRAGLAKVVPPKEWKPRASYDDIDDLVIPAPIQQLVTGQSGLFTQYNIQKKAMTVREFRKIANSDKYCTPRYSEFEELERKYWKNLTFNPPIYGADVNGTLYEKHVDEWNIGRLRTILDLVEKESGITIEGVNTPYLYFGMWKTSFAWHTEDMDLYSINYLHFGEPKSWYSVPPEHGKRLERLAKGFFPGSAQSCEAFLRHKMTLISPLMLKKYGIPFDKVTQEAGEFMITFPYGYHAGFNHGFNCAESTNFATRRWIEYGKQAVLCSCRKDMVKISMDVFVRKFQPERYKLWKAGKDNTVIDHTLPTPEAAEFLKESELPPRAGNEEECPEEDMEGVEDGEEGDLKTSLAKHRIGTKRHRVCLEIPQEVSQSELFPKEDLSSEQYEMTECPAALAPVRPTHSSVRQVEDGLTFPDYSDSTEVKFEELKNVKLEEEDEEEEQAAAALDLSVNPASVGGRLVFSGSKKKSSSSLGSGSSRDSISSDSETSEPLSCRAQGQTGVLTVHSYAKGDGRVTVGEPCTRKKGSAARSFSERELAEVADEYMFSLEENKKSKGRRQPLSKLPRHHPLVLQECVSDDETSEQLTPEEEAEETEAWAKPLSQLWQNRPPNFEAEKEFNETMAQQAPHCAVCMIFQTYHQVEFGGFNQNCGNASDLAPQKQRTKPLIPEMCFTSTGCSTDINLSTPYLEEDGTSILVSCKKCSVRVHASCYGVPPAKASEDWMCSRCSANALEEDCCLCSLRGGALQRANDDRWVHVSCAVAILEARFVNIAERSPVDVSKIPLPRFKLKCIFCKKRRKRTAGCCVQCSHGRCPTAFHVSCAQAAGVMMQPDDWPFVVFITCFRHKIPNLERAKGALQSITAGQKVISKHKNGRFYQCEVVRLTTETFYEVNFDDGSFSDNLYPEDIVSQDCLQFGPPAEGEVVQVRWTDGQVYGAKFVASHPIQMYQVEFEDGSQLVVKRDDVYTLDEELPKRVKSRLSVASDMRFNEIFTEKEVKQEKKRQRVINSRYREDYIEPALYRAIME
# Assay: qHTS Assay for Inhibitors of JMJD2A-Tudor Domain; also: nearly all actives have a fitted effect of over 50% in size
# Settings: AlphaScreen JMJD2A-Tudor / H3K4me3 peptide binding; series mostly up to 114 µM
# Potency is read from the fitted curve at half-maximal effect.
SMILES,Potency,"activity change, negative = inhibition"
COc1cc(/C=N/NC(=O)c2ccoc2C)ccc1OCCN1CCCCC1,inactive,–
Nc1ccccc1SC(C[N+](=O)[O-])c1ccccc1 (centres undefined),6.31 µM (active),–
CCC(=O)Nc1cccc(C(=O)OCc2cc(=O)n3nc(CC)sc3n2)c1,inactive,–
N#Cc1c(-c2ccc(Cl)cc2)c2c([nH]c1=S)CCCC2,inactive,–
Cn1c(=O)c2c(SCC(=O)NCC3CCCO3)nc(-c3ccccc3F)nc2n(C)c1=O (centres undefined),inactive,–
COc1ccc(OC)c(CCNC(=O)CCCn2c(=O)c3cccn3c3cccnc32)c1,inactive,–
COC(=O)c1ccc(NC(=O)CCc2c(C)nc3c(c(C)nn3-c3ccc(C)cc3)c2C)cc1,inactive,–
CC1=C(C(=O)OCC2CCCCC2)C(c2c(F)cccc2Cl)CC(=O)N1 (centres undefined),inactive,–
CCc1nn(CC(=O)NCC(C)c2ccccc2)c(=O)c2cc3occc3n12 (centres undefined),inactive,–
CN(C)c1ccc(CSc2ccccc2)cc1,20 µM (active),–
COc1ccc(C2Nc3cccc(OC)c3C(=O)N2Cc2ccccc2)cc1COc1ccc(NC(C)=O)cc1 (centres undefined),56.2 µM (active),–
Cc1c(C(=O)Nc2cccc(Cl)c2)oc2ccc(S(=O)(=O)N3CCOCC3)cc12,inactive,–
CC1=C(c2ccc(C)cc2)S(=O)(=O)NC1=NCCCN1CCN(c2cc(C)ccc2C)CC1,inactive,–
COCCCNCC(=O)Nc1sc(C)c(C)c1C(=O)OC,28.2 µM (active),–
CN(C(=O)c1ccccn1)c1nnc(-c2ccccn2)s1,inactive,–
C=CCOc1cccc(CNCc2cccnc2)c1,inactive,–
COc1ccc(-c2nc3ccccc3o2)cc1NC(=O)c1cc([N+](=O)[O-])ccc1N1CCOCC1,inactive,–
CCN(CCCNC(=O)c1cc(Nc2ccc(OC)cc2)nc2ccccc12)c1cccc(C)c1,inactive,–
O=C(O)c1ccc(Cn2c(SCc3ccc(F)cc3)nc3ccncc32)cc1,inactive,–
CCCn1c(=N)n(CC(O)COc2ccccc2OC)c2ccccc21 (centres undefined),inactive,–
COc1ccccc1-c1cc(C(F)(F)F)nc(S(=O)(=O)CCCC(=O)Nc2cc(C)ccc2O)n1,inactive,–
O=S(=O)(NCC(c1ccco1)N1CCOCC1)c1cc(F)ccc1F (centres undefined),inactive,–
CCOc1ccccc1C(=O)NCc1ccc2c(c1)CCN2C(=O)c1ccc(F)cc1,inactive,–
CCOc1cc(-c2nnc(SCC(=O)NC3CCCCC3)nc2-c2ccc(OC)c(OCC)c2)ccc1OC,inactive,–
O=C(CN1CCCCCC1)Nc1ccc(Br)cc1[N+](=O)[O-],44.7 µM (active),–

SMILES,Potency,"activity change, negative = inhibition"
COc1cccc(CNC(=O)Cn2c(=O)c3cccn3c3ccc(F)cc32)c1OC,inactive,–
Cc1cccc(N2CCN(C(=O)Cn3ncc4c5ccccc5n(C)c4c3=O)CC2C)c1 (centres undefined),inactive,–
COc1ccc(Cn2c(=O)n(-c3ccccc3C)c(=O)c3c4c(sc32)CN(C(C)=O)CC4)cc1,inactive,–
Cc1cc(C)c(/C=C/c2onc(C)c2S(=O)(=O)N2CCC(C(=O)Nc3ccc(Cl)cc3C)CC2)c(C)c1,inactive,–
O=C(O)CCC(=O)NCc1ccc(C(=O)O)cc1,inactive,–
COc1ccc(-n2c(SCC(=O)Nc3ccc(Cl)c(C)c3)nc3n[nH]c(C)c3c2=N)cc1,inactive,–
CCN1CCN(CCCNC(=O)c2cnn(-c3ccc(C)cc3C)c2C2CCN(C(=O)OC(C)(C)C)CC2)CC1,inactive,–
CCOc1ccc2oc(=O)cc(CN3CCN(C(=O)c4ccc(F)cc4)CC3)c2c1,inactive,–
Cc1ccc(CSc2nc3cccnc3n2Cc2ccc(C(=O)NC3CC3)cc2)cc1,inactive,–
CCn1c(SCC(=O)Nc2ccc3c(c2)OCCO3)nnc1-c1ccncc1,inactive,–
COc1ccc(/C=N/N=C2/C(=O)Nc3ccccc32)cc1O,–,-12.8% [at 11.4 µM]
Cc1cccc(NC(=O)c2cc3c(C)nn(-c4ccccc4)c3s2)c1,inactive,–
COc1ccccc1C1C(C(=O)N2CCCCC2)=C(C)Nc2nc3ccccc3n21 (centres undefined),inactive,–
Cc1ccccc1C(=O)N1CCN(c2ccc(NC(=O)c3cccs3)cc2)CC1,inactive,–
CCN(CC)CCOc1ccc2c(c1)C(=NNC(=O)c1ccccn1)c1cc(OCCN(CC)CC)ccc1-2,25.1 µM (active),–
COc1ccccc1-c1ccnc2[nH]n(-c3ccccc3)c(=O)c12,inactive,–
CSc1ccc(/C=N/N2CCN(Cc3ccccc3Cl)CC2)cc1,25.1 µM (active),–
Brc1ccccc1C1Nc2cccc3cccc(c23)N1,50.1 µM (active),–
Cc1cccc(NS(=O)(=O)c2ccc(C)c(C(=O)NCC(c3ccccc3)N(C)C)c2)c1 (centres undefined),inactive,–
Fc1ccc(-c2nc(Nc3cccc(Cl)c3)nc3c2COc2ccccc2-3)cc1,inactive,–
CCc1ccc2oc(-c3ccc(C)c(NC(=O)/C=C/c4ccco4)c3)nc2c1,inactive,–
Cc1ccccc1CNC(=O)c1ccc(NC(=O)N2CCCCc3ccccc32)cc1,inactive,–
CCCCN1CC(c2nc3ccccc3n2CCCCOc2ccc(C)cc2C)CC1=O (centres undefined),inactive,–
Cc1c(C)n(Cc2ccc(Cl)cc2)c2ccc(C(=O)NCCCN3CCOCC3)cc12,89.1 µM (active),–
CCC(CC)NC(=O)/C=C/c1cccc([N+](=O)[O-])c1,inactive,–

SMILES,Potency,"activity change, negative = inhibition"
CCCN1CCN(CCCNC(=O)Cn2nc(CC)n3c(cc4occc43)c2=O)CC1,inactive,–
Cc1nc(SCC(=O)Nc2ccc(C(=O)O)cc2)n[nH]1,inactive,–
COc1ccnc(Oc2ccccc2)c1-c1ncn[nH]1,inactive,–
CCC(=O)N1c2ccccc2CC1C(=O)N1CCN(c2ccccc2F)CC1 (centres undefined),inactive,–
COc1ccc(CNC(=O)CSc2n[nH]c(-c3ccc(F)cc3)n2)cc1,inactive,–
CSc1ccc(NC(=O)Cn2nnnc2-c2ccccc2F)cc1,inactive,–
O=C(N[C@@H](Cc1ccccc1)C(=O)OCc1ccccc1)c1nc[nH]c1C(=O)NC1CCNCC1,inactive,–
COC(=O)c1ccc(/C=N/N2C(C)CCCC2C)cc1 (centres undefined),63.1 µM (active),–
CC(C)c1cc(C(=O)O)n[nH]1,28.2 µM (active),–
O=C(Nc1ccccc1Cl)N1CCC(CN2CCCC2)CC1,inactive,–
COc1cc(OC)c(N(C)C(=O)c2cc3c(=O)oc4ccccc4c3s2)cc1Cl,inactive,–
COc1ccc(NC(=O)CSc2nc3ccccc3n2CC(=O)N2CCCCC2C)cc1 (centres undefined),inactive,–
CCOc1ccc(C2C(C(=O)Nc3ccc(Cl)cc3)=C(C)Nc3nc(C(F)(F)F)nn32)cc1 (centres undefined),inactive,–
Cc1cc(OCC(=O)NC2CCN(C)CC2)ccc1[N+](=O)[O-],inactive,–
COc1c(Cl)cc(C(=O)N(Cc2ccccc2F)C2CCS(=O)(=O)C2)cc1Cl (centres undefined),inactive,–
O=C(CSc1cn(CC(=O)N2CCOCC2)c2ccccc12)Nc1ccccc1,inactive,–
CC(=O)N1CCc2cc(Br)cc(S(=O)(=O)CCC(=O)NCCc3ccc(Cl)cc3)c21,inactive,–
O=C(CC(c1cccs1)N1Cc2ccccc2C1=O)Nc1ccc(F)c(F)c1 (centres undefined),inactive,–
COc1ccc(OCC(=O)Nc2ccc(N3CCC(C)CC3)cc2)cc1,inactive,–
O=C(Nc1ccccc1)N1CCC(C(=O)N2CCN(Cc3ccccc3)CC2)CC1,inactive,–
COC(=O)c1nc(NC(=O)c2ccccc2)n[nH]1,inactive,–
CCc1ccc(CNC(=O)c2ccc(CS(=O)c3ccc(Br)cc3)o2)cc1 (centres undefined),inactive,–
CCOC(=O)CC1C(=O)NCCN1c1nc2c(C)cccn2c(=O)c1/C=C1\SC(=S)N(C(C)CC)C1=O (centres undefined),inactive,–
Cc1cccc(NC(=O)C2CCN(S(=O)(=O)c3c(C)noc3/C=C/c3ccco3)CC2)c1,inactive,–
COc1cccc(NC(=O)N2CCN(C(=O)c3nsc4ccccc34)CC2)c1,inactive,–

SMILES,Potency,"activity change, negative = inhibition"
N#C/C(=C/c1ccc(N2CCOCC2)o1)C(=O)N1CCOCC1,inactive,–
CCOC(=O)c1cc2c(=O)n3ccccc3nc2n(CCCOC)c1=NC(=O)C(C)Oc1ccccc1 (centres undefined),inactive,–
CCOc1cc(C2C(C(=O)Nc3ccc(OC)cc3)=C(C)Nc3nc(SC)nn32)ccc1O (centres undefined),inactive,–
COc1ccc(/C=C(\C#N)C(=O)NCCCn2ccnc2)cc1,inactive,–
COCC(C)N=CC1=C(O)CC(C)(C)CC1=O (centres undefined),inactive,–
Cc1cccc(Cn2c(CN3CCC(C(=O)NCc4ccccc4Cl)CC3)cc3ccccc32)c1,inactive,–
Cc1ccc2c(c1)C1CN(C)CCC1N2S(=O)(=O)c1ccc(Oc2ccc([N+](=O)[O-])cc2)cc1 (centres undefined),22.4 µM (active),–
CC1(C)SC2c3ccccc3C(=O)N2[C@@H]1C(=O)NCc1ccco1 (some centres undefined),inactive,–
Cc1c(C)n2c(SCC(=O)NC3CCCC3)nnc2[nH]c1=O,14.1 µM (active),–
COC(=O)C1=C(C)N(c2ccc(C)cc2)/C(=C/c2ccc(O)cc2)C1=O,inactive,–
COc1cccc2c1C(=O)c1c(O)c3c(c(O)c1C2=O)CC(O)(C(C)=NNC(=O)c1ccc(Cl)c(Cl)c1)CC3OC1CC(N)C(O)C(C)O1 (centres undefined),50.1 µM (active),–
Cc1oc(-c2ccccc2Cl)[n+]([O-])c1C,inactive,–
O=S(=O)(NC1CC1)c1ccc2c3c(cccc13)CC2,17.8 µM (active),–
CCCn1c2ccccc2c2cnn(CC(=O)N(CC)c3cc(C)ccc3C)c(=O)c21,inactive,–
Cc1ccc(Cl)c(NC(=O)CN(C)CC(=O)Nc2ccc(F)c(F)c2F)c1Cl,70.8 µM (active),–
Cc1cc(C)n(CC(O)COc2ccc(C(C)(C)C)cc2)n1 (centres undefined),79.4 µM (active),–
CCOC(=O)c1sc2nc(CSCC(=O)OCc3ccc(C(=O)OC)o3)[nH]c(=O)c2c1C,inactive,–
COc1ccc(-c2csc(-c3c(N)c(C(=O)c4ccc(OC)c(OC)c4)n4ccccc34)n2)cc1,inactive,–
C/C=C/c1ccc(OCC(O)CN2CCCCCCC2)c(OC)c1 (centres undefined),3.16 µM (active),–
COc1ccc(CCNS(=O)(=O)c2cccc3cccnc23)cc1OC,inactive,–
CC1CCCCN1Cc1c(O)ccc2c(=O)c(-c3cccc(Cl)c3)c(C(F)(F)F)oc12 (centres undefined),inactive,–
COc1ccc(C(=O)COC(=O)CCCC(=O)Nc2cc(C(F)(F)F)ccc2Cl)cc1,inactive,–
CCCN(CCC)C(=O)C(Cc1ccccc1)NS(=O)(=O)c1ccc2c(c1)c(=O)n(C)c(=O)n2C (centres undefined),inactive,–
S=c1[nH]nc(/C=C/c2ccccc2)o1,inactive,–
